An excerpt weighted towards active compounds, which were near 16% of everything screened.
TDP1 block = qHTS Assay for Inhibitors of Tyrosyl-DNA Phosphodiesterase (TDP1). Tyrosyl-DNA phosphodiesterase 1 (Homo sapiens), Q9NUW8. recombinant TDP1, AlphaScreen DNA substrate cleavage. Potency, µM (doses to about 130 µM), most hits filed as inhibitors. actives 0.28% (n = 350,000). AID 485290, 2010; further: nearly all actives have a fitted effect of over 40% in size
Target sequence (Q9NUW8 whole entry, looked up): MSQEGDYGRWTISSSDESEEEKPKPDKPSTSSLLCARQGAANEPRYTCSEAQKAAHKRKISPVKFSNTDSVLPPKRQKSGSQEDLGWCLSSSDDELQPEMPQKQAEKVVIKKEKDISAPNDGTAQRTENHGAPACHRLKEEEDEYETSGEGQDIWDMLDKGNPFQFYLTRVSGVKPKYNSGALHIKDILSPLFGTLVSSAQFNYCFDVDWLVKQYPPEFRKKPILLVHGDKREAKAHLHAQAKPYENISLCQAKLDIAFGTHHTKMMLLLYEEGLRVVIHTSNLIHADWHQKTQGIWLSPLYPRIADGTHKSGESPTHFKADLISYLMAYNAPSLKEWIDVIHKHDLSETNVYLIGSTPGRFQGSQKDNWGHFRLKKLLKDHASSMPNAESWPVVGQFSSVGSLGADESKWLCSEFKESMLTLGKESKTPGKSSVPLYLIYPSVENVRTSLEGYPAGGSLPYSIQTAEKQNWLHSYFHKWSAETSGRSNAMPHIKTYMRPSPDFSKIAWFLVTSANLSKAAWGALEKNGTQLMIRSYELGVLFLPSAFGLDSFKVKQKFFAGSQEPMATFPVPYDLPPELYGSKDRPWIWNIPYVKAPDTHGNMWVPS
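E. coli-derived human Tdp1, 1 nM final. Cpd preinc 15 min RT; substrate 15 nM final, 5 min RT; AS bead mix 10 ug/ml final, 10 min RT. Signal loss = tyrosine-FITC cleavage. No-enzyme wells = max signal.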
uPA surface inh = qHTS for Inhibitors of Cell Surface uPA Generation. actives 0.31% (n = 330,000). AID 540303, 2011. cell surface uPA generation assay, qHTS. Potency, µM (highest dose often 38.3 µM), usual class: inhibitors; active means well fitted inhibition curve with a large enough effect; inconclusive means small, poorly fitted or top-dose-only effect; inactive means no such curve, though single readings can be large or run the other way; tested in mouse RAW 264.7 cells; further: nearly all actives have a fitted effect of over 55% in size
TDP1 cell CPT = qHTS for Inhibitors of human tyrosyl-DNA phosphodiesterase 1 (TDP1): qHTS in cells in presence of CPT. actives 12% (n = 420,000). chicken DT40 Tdp1-/-;hTDP1 cells + 20 nM CPT, ATP luminescence, 48 h. AID 686979, 2013. Potency, µM (series often up to 46.2 µM), actives largely listed as inhibitors; further: nearly all actives have a fitted effect of over 55% in size
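Cell growth measured by CellTiter-Glo luminescence after a minimum 48 h, 37 C compound exposure with 20 nM CPT in Tdp1-knockout DT40 cells stably expressing hTDP1, seeded 400/well; qHTS titration format.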
miR-21 act = qHTS Assay for Modulators of miRNAs and/orActivators of miR-21; HeLa miR-21 FLuc reporter, luciferase, 48 h; Potency, µM (highest dose often 38.3 µM), hits mostly activators; 340,000 tested, under 10 active;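 further: miR-21 action dims this reporter so a rising signal means less miR-21 action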
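Luminescence from a firefly luciferase reporter carrying a miR-21 binding site downstream, stably expressed under a CMV promoter in HeLa cells that make miR-21 endogenously, reports miRNA modulation after 48 h compound exposure up to approximately 40uM final.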
TDP1 cell noCPT = qHTS for Inhibitors of human tyrosyl-DNA phosphodiesterase 1 (TDP1): qHTS in cells in absence of CPT. DT40 Tdp1-/- hTDP1 cells, no CPT, ATP luminescence, 48 h. Potency, µM (doses to about 46.2 µM), usual class: inhibitors. actives 15% (n = 420,000). AID 686978, 2013; further: nearly all actives have a fitted effect of over 55% in size
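No-CPT arm: Tdp1-/-;hTDP1 DT40 cells (400/well) plus compounds, incubated ≥48 hr at 37 °C. Readout CellTiter-Glo luminescence.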
Of the large screens only hits and unclear results are named; the others gave an inactive call. Unless noted, the call rests on the fitted dose curve; in most records, active means well fitted curve in the direction sought with a large enough effect; inconclusive means small, poorly fitted or top-dose-only effect, or another doubt; inactive means no such curve, though single readings can be large; an effect the other way counts as inactive or inconclusive.

Nc1ccccc1N1CCN(C(=O)c2ccccc2)CC1	none
O=C(Nc1cccnc1)C1(F)C(F)(F)C(F)(F)C(F)(F)C(F)(F)C1(F)F	TDP1 cell CPT inconclusive, TDP1 cell noCPT inconclusive
Cc1cc(=O)n(C)c(=O)n1CCCCCCOc1cccc([N+](=O)[O-])c1	TDP1 cell CPT 26µM, TDP1 cell noCPT 16µM
C=CCOc1nc2c(c(=O)n(C)c(=O)n2C)n1Cc1ccccc1	TDP1 cell CPT 26µM, TDP1 cell noCPT 18µM
C(=N\n1cnnc1)/c1ccccc1OCCOc1ccccc1	TDP1 cell CPT inconclusive, TDP1 cell noCPT inconclusive
COc1ccc(S(=O)(=O)N2CCC(C(=O)NC3CC(C)(C)NC(C)(C)C3)CC2)cc1	none
CC(C)OC(=O)Nc1ccc2nc(-c3cscn3)[nH]c2c1	TDP1 cell CPT 0.84µM, TDP1 cell noCPT 1.2µM (no result: TDP1 block, uPA surface inh, miR-21 act)
COc1ccc(C2(OC)Oc3cc(OC)ccc3C(=O)C2(O)OC)cc1 (configuration not stated)	TDP1 cell CPT 23µM, TDP1 cell noCPT inconclusive (no result: TDP1 block, miR-21 act)
COc1ccc(C(=O)NCC(c2cccnc2)N2CCN(c3ccc(F)cc3)CC2)cc1OC (configuration not stated)	TDP1 cell CPT inconclusive, TDP1 cell noCPT inconclusive
O=c1[nH]nc(CNc2cccc(C(F)(F)F)c2)c2ccccc12	TDP1 cell CPT 26µM, TDP1 cell noCPT 15µM
CN1CCN(CCC(=O)Nc2ccc(C3CCCC3)cc2)CC1	TDP1 cell CPT inconclusive, TDP1 cell noCPT inconclusive
Cc1ccccc1NC(=O)CN1C(=O)S/C(=C\c2ccc(-c3cc(C(=O)O)ccc3C)o2)C1=O	none (no result: TDP1 block)
Cn1cnnc1SC(C(=O)Nc1cccc(C(F)(F)F)c1)c1ccccc1 (configuration not stated)	none
COc1ccc(/C=N/Nc2nc(=O)[nH]nc2C)cc1OC	none
COc1ccc(N2CCN(C(CNC(=O)C(=O)NCCC3=CCCCC3)c3ccco3)CC2)cc1 (configuration not stated)	TDP1 cell CPT inconclusive, TDP1 cell noCPT inconclusive
O=C(NCCC1=CCCCC1)c1[nH]c(C(F)(F)F)nc1-c1ccccc1	TDP1 cell CPT 16.4µM, TDP1 cell noCPT inconclusive (no result: TDP1 block, uPA surface inh, miR-21 act)
O=C(Nc1ccc(NC(=O)N2CCN(c3ccccc3O)CC2)cc1)N1CCN(c2ccccc2O)CC1	TDP1 cell CPT inconclusive, TDP1 cell noCPT 25.9µM (no result: TDP1 block)
CCCCn1c(/N=C/c2ccccc2NS(=O)(=O)c2ccc(C)cc2)nc2ccccc21	TDP1 cell CPT inconclusive, miR-21 act inconclusive, TDP1 cell noCPT 23µM
C=CCn1c(SCc2cc(=O)n3ccsc3n2)nc2cc(Cl)ccc2c1=O	TDP1 cell noCPT inconclusive
CC(=O)Oc1ccc(N(C(C)=O)S(=O)(=O)c2cccs2)c2ccccc12	uPA surface inh inconclusive, TDP1 cell CPT 12µM, miR-21 act inconclusive, TDP1 cell noCPT inconclusive
COc1cccc(/C=N/NC(=O)c2nc(-c3ccccc3)cc(-c3ccccc3)n2)c1	TDP1 cell CPT 16µM, TDP1 cell noCPT 21µM
CCCCn1c(N)c(N(CCOC)C(=O)CSc2nnc(C)n2-c2ccc(OC)cc2)c(=O)[nH]c1=O	none (no result: TDP1 block, miR-21 act)
CCCOc1ccccc1-n1sc2c(c1=S)-c1cc(OC)cc3c1N(C(=O)C3=O)C2(C)C	TDP1 cell CPT 16.4µM, TDP1 cell noCPT 16.4µM
CCCOc1c(Br)cc(C(=O)OCc2cc(=O)n3ccsc3n2)cc1OC	TDP1 cell CPT 5.8µM, TDP1 cell noCPT 10µM (no result: TDP1 block, miR-21 act)
Cc1cccc2c(N)c3c(nc12)N(C)CC3	uPA surface inh inconclusive, TDP1 cell CPT 8.2µM, TDP1 cell noCPT 12µM (no result: TDP1 block)
COC(=O)C1=C(C)N(Cc2ccccc2)C(=NCc2ccc(OC)cc2)N[C@H]1c1ccccc1	uPA surface inh inconclusive, TDP1 cell CPT 7.3µM, TDP1 cell noCPT 8.2µM
COc1ccc(N2Cc3ccc(OC)c(OC)c3C2=O)cc1	uPA surface inh inconclusive (no result: TDP1 block)
O=C(Nc1nccs1)c1ccc(COc2ccccc2Br)o1	uPA surface inh inconclusive, TDP1 cell CPT inconclusive, TDP1 cell noCPT inconclusive
O=C(O)c1cccnc1SC1CC(=O)N(c2ccc(OC(F)F)cc2)C1=O (configuration not stated)	TDP1 cell CPT inconclusive, TDP1 cell noCPT 15µM (no result: TDP1 block)
COc1ccc(C(O)(c2ccccc2)C(C(=O)O)c2ccccc2)cc1 (configuration not stated)	none (no result: TDP1 block, miR-21 act)
Cc1cc(C(=O)N2CCN(c3cccc(Cl)c3)CC2)c2c(C)nn(-c3ccccc3Cl)c2n1	TDP1 cell CPT inconclusive, TDP1 cell noCPT 29.1µM (no result: uPA surface inh)
COc1ccc(CNC(=O)[C@H](C)N2C(=O)N3CCc4c([nH]c5ccc(OC)cc45)[C@@]3(C)C2=O)cc1	TDP1 cell CPT inconclusive, TDP1 cell noCPT inconclusive (no result: TDP1 block)
COc1ccc2cc(C(=O)NCc3ccccc3CN3CCCC3)ccc2c1	TDP1 cell CPT inconclusive, TDP1 cell noCPT inconclusive (no result: miR-21 act)
Cc1cc(C)c2nc(SCC(=O)Nc3ccccc3N3CCOCC3)c(C#N)cc2c1	TDP1 cell CPT inconclusive, TDP1 cell noCPT inconclusive (no result: TDP1 block, miR-21 act)
CCOC(=O)c1cnc(Nc2nc3ccccc3o2)nc1CSc1nnc(C)s1	TDP1 cell CPT 3.3µM, TDP1 cell noCPT 2.6µM (no result: TDP1 block, miR-21 act)
COc1cc(C)ccc1OC(C)C(=O)Nc1ccc(N2CCCCC2)cc1 (configuration not stated)	TDP1 cell CPT inconclusive, TDP1 cell noCPT 13µM (no result: miR-21 act)
COc1cc(NC(=O)C2CCN(S(=O)(=O)c3c(C)noc3/C=C/c3ccccc3F)CC2)cc(OC)c1OC	TDP1 cell CPT inconclusive, TDP1 cell noCPT 23µM (no result: uPA surface inh)
O=C(COc1ccc(Cl)cc1)Nc1ccc(C(=O)OCc2cc(=O)n3ccsc3n2)cc1	TDP1 cell CPT 15µM, TDP1 cell noCPT inconclusive (no result: uPA surface inh)
CC1(C)Cc2c(sc3c2c(N)nc(=S)n3Cc2ccccc2)CO1	none (no result: uPA surface inh, TDP1 cell CPT, TDP1 cell noCPT)
O=S(=O)(Nc1nc2ccccc2nc1-[n+]1cccc(N=C([O-])c2ccc(Cl)cc2)c1)c1ccccc1	TDP1 cell CPT inconclusive, TDP1 cell noCPT inconclusive
COc1cc(NC(=O)c2cc(C)nc3ccccc23)cc(OC)c1	TDP1 cell CPT inconclusive
CC(/C=C/c1ccc2c(c1)OCO2)=N\NC(=O)c1cccc([N+](=O)[O-])c1	TDP1 cell CPT 20.6µM, TDP1 cell noCPT 14.6µM
COc1cccc(Nc2nc(-c3sc(NC(=O)CC(C)C)nc3C)cs2)c1	TDP1 cell CPT 13µM, TDP1 cell noCPT 23µM
Cc1cc2cc(C#N)c(SCC(=O)Nc3nonc3C)nc2cc1C	TDP1 cell CPT inconclusive, TDP1 cell noCPT inconclusive (no result: TDP1 block)
O=C(COc1ccc(Cl)cc1Cl)NC(=O)c1ccccc1	none
Cn1c(=O)[nH]c(=O)c2c1nc(N1CCCCCC1)n2CCCSc1nc2ccccc2o1	TDP1 cell CPT inconclusive, TDP1 cell noCPT 29µM
O=C(N/N=C/c1ccccn1)c1cccc([N+](=O)[O-])c1	TDP1 cell CPT inconclusive, TDP1 cell noCPT 16.4µM
COCCCNC(=O)C(C#N)c1nc2ccccc2nc1N1CCN(Cc2ccccc2)CC1 (configuration not stated)	TDP1 cell CPT 23µM, TDP1 cell noCPT inconclusive
